PubChem BioAssay AID651871 (Sanford-Burnham Center for Chemical Genomics, 2012)

system: HL-1; experiment: cardiomyocyte survival under oxidative or metabolic stress – cell-based, panel, H9c2 and HL-1, ATP luminescence, set 2, SAR follow-up (AID 651871); details: H9c2/HL-1 cardiomyocytes, 2-deoxyglucose stress, with 2-deoxyglucose, run 13, at 79 µM (top of the series);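 note: cells exposed to stressor for 2 h before ATP readout; reference of the scale not given here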

Row | Compound | activity (protection/inhibition) [%]
1 | COc1ccc2c(c1OC)C(=O)N1c3ccccc3C(=O)N(Cc3cccc(Cl)c3Cl)C21 (stereo not drawn) | -9.86
2 | COc1ccc2nc(-c3cc(OC)c(OC)c(OC)c3)cc(C(=O)NCC(=O)Nc3ccc(C(C)=O)cc3)c2c1 | 55.5
3 | CCOC(=O)c1cccc(NC(=O)CNC(=O)c2cc(-c3cc(OC)c(OC)c(OC)c3)nc3ccccc23)c1 | 66.6
